Screening results from PubChem.
HCV inh: inhibitors of hepatitis C virus infection; Huh7.5.1 HCVcc-Cre infection, luciferase reporter, 44 h; Potency, µM (doses to about 41.8 µM), without a hit: top-dose activity change, negative = inhibition, actives largely listed as inhibitors; 340,000 compounds, 3.4% hits; AID 651820; active means well fitted inhibition curve with a large enough effect; inconclusive means small, poorly fitted or top-dose-only effect, or another doubt; inactive means no such curve, though single readings can be large or run the other way; further: potency means the concentration at half of the fitted maximal effect
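Infectious HCVcc-Cre (~0.5 moi) was added to cells just after compound, with cells seeded 4 h earlier at 1,000 per well. Luciferase activity after 44 h culture reported infection; substrate was incubated 15 min at room temperature before reading.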
FMDV antiviral: antivirals against foot and mouth disease virus; FMDV antiviral cell-based qHTS; Potency, µM (titrated, usually from 57.9 µM), for inactives: top-dose activity change, negative = inhibition, usual class: inhibitors; 410,000 compounds, 1.2% hits; AID 1159524; calls by dose curve; tested in HEK293T cells; further: read-out not given here; potency means the concentration at half of the fitted maximal effect; nearly all actives have a fitted effect of over 45% in size
HCMV inh: human cytomegalovirus inhibition | HFF cells, HCMV-luciferase reporter, 72 h; active compounds read low | activity change, negative = inhibition, % at 57.5 µM | 410,000 compounds, 4.5% hits | AID 1259415; in the data active means activity change below about -60%; inconclusive means no clear call, values can overlap the other calls; inactive means above about -39%
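Human foreskin fibroblasts infected with luciferase-reporter HCMV at MOI 1 PFU/cell, compounds at two doses. Luciferase measured 72 h post infection; normalized to buffer-only basal and Salinomycin (10uM) controls.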
Vaccinia Venus: inhibitors of vaccinia virus (Venus reporter); Vaccinia virus Venus reporter expression, fluorescence; Potency, µM (titrated, usually from 36.5 µM), inactives show top-dose activity change, negative = inhibition, usual class: inhibitors; 330,000 compounds, 0.46% hits; calls by dose curve; tested in A549 cells; further: potency means the concentration at half of the fitted maximal effect; nearly all actives have a fitted effect of over 30% in size
Vaccinia mCherry: inhibitors of vaccinia virus infection (mCherry reporter signal); AID 720579; Vaccinia virus mCherry reporter infection, fluorescence; 310,000 compounds, 0.63% hits; Potency, µM (top dose mostly 36.5 µM), inactives show at the highest dose activity change, negative = inhibition, most hits filed as inhibitors; calls by dose curve; tested in A549 cells; further: potency means the concentration at half of the fitted maximal effect; nearly all actives have a fitted effect of over 35% in size
An asterisk follows results filed as active; i = inactive; ? = inconclusive; / = no result shown; [ ] = another dose, or the depositor's remark. Only some compounds are listed: those with a hit (about 7.3% of all), similar ones and a draw of the others. On the % scale 0 is the no-effect control and ±100 the full control effect.

SMILES	HCV inh	FMDV antiviral	HCMV inh	Vaccinia Venus	Vaccinia mCherry
COc1ccc(F)cc1CN1CCN(c2ncnc3scc(-c4ccccc4)c23)CC1	?	?	-75*	-7%	-13%
COc1cc2c(NC3CCN(C)CC3)nc(N3CCCN(C)CC3)nc2cc1OCCOCCN1CCCC1	/	/	/	-10%	-10%
O=C1CCc2ccc(OCCCCN3CCN(c4cccc(Cl)c4Cl)CC3)cc2N1	-15%	20µM*	-17	-28%	?
CC(C)CCn1c(=O)c2cccnc2n(CC(=O)Nc2ccc(F)cc2)c1=O	/	-1%	13	0%	-16%
Cc1sc[n+](CC(=O)c2ccc(Br)cc2)c1C	-2%	-23%	0	/	/
CCN(CC)c1c([N+](=O)[O-])c(=O)n(C)c2ccccc12	-9%	?	-32	-22%	i
COC(=O)c1sc2ncccc2c1OCc1cccc(Cl)c1	-3%	15%	-102*	/	/
COc1ccc(N2CCN(C(c3ccccc3)c3sc4nc(-c5ccco5)nn4c3O)CC2)cc1 (stereo unspecified)	/	14%	85	-12%	-16%
O=C(CNc1ccccc1)N/N=C/c1ccc([N+](=O)[O-])cc1	1%	-5%	0	/	/
CCCN(CC(=O)Nc1ccccc1C)C(=O)COc1c(C)cccc1C	0%	-6%	-8	/	/
CCC(=O)Nc1ccccc1	?	-5%	1	3%	8%
COC(=O)c1ccccc1-c1ccc(C(c2c(C)[nH][nH]c2=O)c2c(C)[nH][nH]c2=O)o1	12%	20µM*	-34	-14%	i
COc1ccc(N(C)S(=O)(=O)c2cccc(C(=O)NC3CCC(C)CC3)c2)cc1 (stereo unspecified)	?	-19%	-62*	-22%	i
COc1ccc(-c2onc(C)c2C)cc1S(=O)(=O)NCc1ccc(C)o1	/	39%	-71*	-28%	-1%
O=C(NCCCn1ccnc1)c1nn2c(C(F)(F)F)cc(-c3ccccc3)nc2c1Cl	10µM*	-18%	-21	-29%	i
COC(=O)c1sc2cccc(F)c2c1S(=O)(=O)N1CCN(c2ccc(F)cc2)CC1	/	-17%	-9	-13%	-12%
COc1ccc(-c2[nH]c(-c3cccc(OC)c3)nc2SCC(=O)Nc2ccc3c(c2)OCO3)cc1	/	5%	?	-9%	-13%
CC(C)C[C@H]1CN=C(Nc2ccccc2)N1CC1CCC(C(C)(C)C)CC1 (stereo partly specified)	11µM*	?	/	?	28µM*
CCc1ccc(OCC(=O)NCC(c2ccc(OC)cc2)N2CCOCC2)cc1 (stereo unspecified)	/	-7%	-15	-13%	-15%
O=C(CN1CCCCCCC1)N/N=C/c1ccc([N+](=O)[O-])o1	?	-9%	?	10µM*	11µM*
CC(C)(N=NC(C)(C)C(=N)N)C(=N)N	/	2%	/	?	i
O=C(NCc1ccccc1)C1CCN(C(=O)c2cnn(-c3ccccc3)c2-n2cccc2)CC1	/	8%	64	-4%	-5%
CC1CCN(C(=O)C(C)OC(=O)c2ccc(S(C)(=O)=O)c([N+](=O)[O-])c2)CC1 (stereo unspecified)	/	/	/	-19%	-16%
c1ccc(-c2nc3nonc3nc2-c2ccccc2)cc1	?	?	-78*	-9%	-20%
N=c1ccn(CC(=O)c2ccc(-c3ccccc3)cc2)cc1	0.89µM*	?	-76*	?	?
SMILES	HCV inh	FMDV antiviral	HCMV inh	Vaccinia Venus	Vaccinia mCherry
Cc1ccc2cc(C#N)c(NCCNC(=O)C3CC3)nc2c1C	10µM*	?	-88*	/	/
CCN(CC)c1ccc(C(=O)NCc2ccc3c(c2)CCN3C(=O)c2ccc(F)cc2)cc1	/	-17%	19	-18%	?
Cc1cc(C)nc(NC(=S)NC(=O)c2ccccc2F)n1	0%	19%	14	4%	i
Cc1cccc(N2C(=O)CSC23C(=O)N(Cc2cccc(C(F)(F)F)c2)c2ccccc23)c1 (stereo unspecified)	/	?	-70*	-2%	-17%
CCCOC(=O)Nc1nc(-c2ccc(C)cc2)c(C)s1	-16%	20%	?	-7%	i
COc1ccc(C[C@H]2CN3C(=NC[C@@H]3Cc3ccc(O)cc3)N2C[C@H](C)NC(=O)c2ccc(C)c(Br)c2)cc1	?	-18%	/	13µM*	?
O=C(CN1CCN(c2ccccn2)CC1)Nc1ccc([N+](=O)[O-])cc1C(=O)Nc1ccccc1F	11µM*	?	6	-15%	-2%
COc1cc2ncnc(NCCc3ccccc3)c2cc1OC	11µM*	20µM*	?	/	/
Cc1nc2c(Br)cc(Br)cc2c(=O)n1-c1ccccc1NC1OCC(O)C(O)C1O (stereo unspecified)	-24%	-15%	-77*	-16%	i
Cc1ccc(NC(=O)Cn2nc(C)c3nn(-c4ccc(Cl)cc4)c(C)c3c2=O)cc1C	/	-27%	29	-19%	-23%
S=C(NCCCN1CCOCC1)NCCCN1CCOCC1	-9%	-17%	-23	-7%	-7%
O=C(c1ccc(-c2ccccc2)cc1)C1CCCN(Cc2ccncc2)C1 (stereo unspecified)	?	?	?	-17%	-14%
COc1ccccc1C(=O)NC(=S)Nc1ccc(NC(=O)c2cccs2)cc1	?	?	-67*	-22%	-28%
Fc1cccc(Oc2ccc3c(-c4ccccc4F)noc3n2)c1	/	/	-25	/	/
CC(=O)OCC1OC(n2cc(F)c(=O)[nH]c2=O)C(OC(C)=O)C1OC(C)=O (stereo unspecified)	-8%	-3%	-17	/	/
O=C(NC1CCS(=O)(=O)C1)Oc1ccc(Cl)cc1 (stereo unspecified)	16%	-22%	-106*	/	/
CCOC(=O)c1cccnc1SCC(=O)Nc1ccc(C)cc1C	/	18%	43	-18%	-4%
